Screen size: about 2,100 compounds; about 760 (36%) were called active. These entries were drawn from the full list. Values without a mark were called inactive.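 How the source made its calls: active means thallium-flux fluorescence traces judged by eye to show enhanced or reduced glutamate response, manual score 1 or -1, so both directions (some results past the limit were not filed as active); inactive means the rest, including fluorescent or raised-baseline compounds.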
Assay: non-GIRK thallium flux modulation in mGlu8 cells, confirmation, counter-screen for GIRK activator project, cell-based, HEK-293 rmGlu8, no GIRK (AID 623868);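 further: extra codes mark interference with 3 for fluorescent and 4 for baseline rise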
Details: thallium flux fluorescence, at 10 µM, actives lie on both sides, codes: 1 enhancer, -1 blocker, 0 none, thallium stimulus containing EC20 glutamate

Compound | manual score
CCN(CC)S(=O)(=O)c1csc(C(=O)NCc2ccccc2)c1 | 0
COc1ccc(OC)c(Nc2ncnc3c2cnn3-c2cccc(C)c2)c1 | 0
Cc1ccccc1NC(=S)NC(=O)CCc1ccccc1 | 1 (active)
Cc1ccc(-c2nc3ccccc3o2)cc1NC(=S)NC(=O)c1cc2ccccc2o1 | 0
CC1=NN(c2ccccc2)C(=O)C1C(=O)c1ccc(Cl)cc1 (stereo not drawn) | 1 (active)
O=C(COc1c(Br)cc(Br)c2cccnc12)N1CCc2ccccc2C1 | 1 (active)
CCOC(=O)C1=C(C)N=C2SCCC(=O)N2C1c1sccc1C (stereo not drawn) | -1 (active)
Cc1ccc(NC(=O)CN2c3cccc4cccc(c34)S2(=O)=O)cc1S(=O)(=O)N1CCOCC1 | 0
COc1cccc2sc(Nc3nc(-c4ccccn4)cs3)nc12 | 1 (active)
CCCN(CCC)CCNC(=O)C(NS(=O)(=O)c1ccc2c(c1)CCC(=O)N2)c1ccccc1 (stereo not drawn) | 0
CCN(c1ccc2c(c1)OCO2)S(=O)(=O)c1cc(Br)cc2c1N(C(=O)C1CC1)CC2 | 0
CCCCCc1nnc(NC(=O)Cc2cccs2)s1 | 0
Cc1ccc(-c2[nH]n3c(=O)c4c(nc3c2C)CCCC4)cc1 | 0
CC(c1ccc(Cl)cc1)n1c(-c2ccc3ccccc3n2)n[nH]c1=S (stereo not drawn) | 1 (active)
O=C(CCCc1nc(-c2ccc(Cl)cc2)no1)N1CCOCC1 | 0
CC(C)CNC(=S)NC(=O)c1ccc([N+](=O)[O-])cc1 | 1 (active)
COc1ccc(OCC(=O)NC(=S)Nc2ccc(N3CCOCC3)c(Cl)c2)cc1 | 0
Cc1ccccc1NC(=S)NC(=O)c1cc(-c2ccccc2)nc2ccccc12 | 1 (active)
Cc1ccc2c(CC(=O)NC3CCCc4ccccc43)coc2c1 (stereo not drawn) | 0
CSCSC1=C(C#N)C(c2ccc(Cl)cc2)C(C(C)=O)=C(C)N1 (stereo not drawn) | 0
CCNC(=S)N/N=C(\C)c1ccc(Cl)s1 | 1 (active)
Cc1cccc(OCC(O)CN2C(C)(C)CC(O)CC2(C)C)c1 (stereo not drawn) | 0
CCn1c(=O)c(C(=O)NCCCO)c(O)c2ccccc21 | 0
CCCCN(CCCC)C(=S)NC(=O)c1ccccc1Cl | 1 (active)
COC(=O)C(C)N(C(=O)c1cccc(Cl)c1)c1c(C)cccc1C (stereo not drawn) | -1 (active)
O=C(NN=C(Cc1ccccc1)Cc1ccccc1)c1ccc(F)cc1 | 0
C/C(=N\NC(=O)COc1ccc(C)cc1C(C)C)c1ccc(-n2ccnc2)cc1 | 0

Compound | manual score
O=c1c2ccc(Cl)cc2[nH]c(=S)n1CCC1=CCCCC1 | 1 (active)
CCOC(=O)c1cc(NC(=O)SCC(=O)O)c(C)nc1C | 0
COc1cccc(C(=O)NC(=S)Nc2ccc([N+](=O)[O-])cc2C)c1 | 1 (active)
Cc1nc(SC2CCOC2=O)c2c(C)c(C)sc2n1 (stereo not drawn) | 1 (active)
O=C(CSc1nc(CCC2CCCC2)nc2ccccc12)NCc1ccc2c(c1)OCO2 | 0.5
Brc1ccc(-c2nnc3c4ccccc4nc(N4CCOCC4)n23)cc1 | 0
CCCCOC(=O)c1ccc(NC(=S)NC(=O)c2c(Cl)cnn2C)cc1 | 0.5
COc1cc(C)ccc1OCCOc1cc(C)ccc1Cl | 0
COc1cccc2sc(Nc3nnc(-c4cccs4)o3)nc12 | 1 (active)
O=C(CCS(=O)NCc1ccccc1)NCc1ccccc1 (stereo not drawn) | 0
C=CCN(CC=C)C(=S)NC(=O)c1ccc([N+](=O)[O-])cc1 | 1 (active)
COc1ccc(OCC(=O)NNC(=O)C(=O)Nc2ccc(C)cc2)cc1 | 1 (active)
C/C(=N\O)C(C)NC(=O)c1ccccc1 (stereo not drawn) | 0
O=c1c2ccccc2[nH]c(=S)n1CCN1CCN(Cc2ccccc2)CC1 | 1 (active)
Cc1ccc(Cl)cc1NC(=S)NCc1cccn1C | 0
Cc1cc(C)c(NC(=O)/C(=C/c2ccco2)c2ccccc2)c(C)c1 | 0
CCN(CC)CCCn1c(=S)[nH]c2cc(Cl)ccc2c1=O | 0
COc1cccc(NC(=O)NCCCSC2CCCCC2)c1 | 0
CCOC(=O)c1cccc(NC(=O)CSc2nnc(-c3cccnc3)n2C)c1 | -1 (active)
O=S(=O)(Nc1cc(Sc2cccc3cccnc23)c(O)c2ccccc12)c1ccc(F)cc1 | 0
CC(C)=CCC(C)(C)CNC(=O)NC1CCCCC1 | 0
Cc1ccc(OCC(=O)NC(=S)Nc2cccc(C)n2)cc1 | 1 (active)
Fc1ccc2nc(Nc3nc4c(F)cccc4s3)sc2c1 | 1 (active)
Clc1ccccc1-c1nn2c(COc3ccccc3)nnc2s1 | 0
O=C(NC(=S)Nc1ccccc1N1CCOCC1)c1cccs1 | 1 (active)
CC/C(=N\NC(=S)Nc1ccc(OC)cc1)c1ccc(OC(F)F)cc1 | 1 (active)

— PubChem BioAssay AID623868 (Vanderbilt High Throughput Screening Facility, 2012)
